Reference: PubChem BioAssay AID1345085 (National Center for Advancing Translational Sciences (NCATS), 2018)
Records with an inconclusive call do not appear. The source made the active and inactive calls. Calls follow the shape of the dose curve; as a rule, active = well fitted cell-killing curve with a large enough effect; inconclusive = small, poorly fitted or top-dose-only effect, or effect the other way; inactive = no such curve, though single readings can be large or run the other way. *1 amine or outer side, *2 acyl side, *3 side chain or, on linkers, in order; H or OH if unused. Where a SMILES comes first, the peptide text is derived from it. Bridges are numbered along the chain shown (N, C = ends). Roman numbers before positions name the chains, in order. [ ]: non-standard residue; d: D form. Actinocin(9to1) = Cc1c2oc3c(C)ccc(C(=O)[*:1])c3nc-2c(C(=O)[*:2])c(N)c1=O; NMeV = CN[C@H](C(=O)O)C(C)C; Sar = CNCC(=O)O

System: Jar
Assay: Confirmatory qHTS for gynecologic anti-cancer compounds from libraries of approved drugs and bioactive compounds; also: nearly all actives have a fitted effect of over 55% in size
Details: gynecologic cancer cell panel viability, ATPlite luminescence, 48 h; series mostly up to 57.6 µM
Method in brief: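 Seeding 1,000 cells per well preceded overnight (16 h) attachment, after which 48 h drug treatment across 57.5 uM–0.977 nM (11 points) was applied. Remaining cellular ATP, detected by ATPlite luminescence, defined IC50.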
Potency is read from the fitted curve at half-maximal effect.

Row | SMILES | Potency
1 | COCCOc1ccc2c(c1)ncn2-c1ccc2cccc(N3CCC(N)CC3)c2n1 | inactive
2 | C[C@@H](Oc1cc(-c2cnn(C3CCNCC3)c2)cnc1N)c1c(Cl)ccc(F)c1Cl | 15.3 µM (active)
3 | CNC(=O)c1nn(C)c2c1C(C)(C)Cc1cnc(Nc3ccc(N4CCN(C)CC4)cc3)nc1-2 | 1.72 µM (active)
4 | COc1cc(N2CCC(N3CCN(C)CC3)CC2)ccc1Nc1ncnc(Nc2ccccc2S(=O)(=O)C(C)C)n1 | inactive
5 | Cc1[nH]c2ccccc2c1CCNCc1ccc(/C=C/C(=O)NO)cc1 | 0.193 µM (active)
6 | CCOc1ccc(Nc2nc(-c3c(C)nc4ccccn34)cs2)cc1 | 0.0243 µM (active)
7 | Cc1cnc(Nc2cccc(CN3CCOCC3)c2)nc1Nc1cccc(S(=O)(=O)NC(C)(C)C)c1 | 21.7 µM (active)
8 | CCCCc1oc2ccc(NS(C)(=O)=O)cc2c1C(=O)c1ccc(OCCCN(CCCC)CCCC)cc1 | 30.6 µM (active)
9 | C1CCC(C(CC2CCCCN2)C2CCCCC2)CC1 (stereo unspecified) | 24.3 µM (active)
10 | COC(C(=O)N1Cc2[nH]nc(NC(=O)c3ccc(N4CCN(C)CC4)cc3)c2C1)c1ccccc1 (stereo unspecified) | inactive
11 | COc1cc2nccc(Oc3ccc(NC(=O)C4(C(=O)Nc5ccc(F)cc5)CC4)cc3)c2cc1OC | 27.3 µM (active)
12 | O=c1[nH]c(=O)n([C@H]2C[C@H](O)[C@@H](CO)O2)cc1C(F)(F)F | inactive
13 | Cc1nc(NC(=O)N2CCCC2C(N)=O)sc1-c1ccnc(C(C)(C)C(F)(F)F)c1 (stereo unspecified) | 12.2 µM (active)
14 | CCCC(Nc1nc(-c2ccc(NC(=O)NCC)c(OC)c2)ncc1C)c1cccnc1 (stereo unspecified) | 0.432 µM (active)
15 | Cc1c2oc3c(C)ccc(C(=O)N[C@@H]4C(=O)N[C@H](C(C)C)C(=O)N5CCC[C@H]5C(=O)N(C)CC(=O)N(C)[C@@H](C(C)C)C(=O)O[C@@H]4C)c3nc-2c(C(=O)N[C@@H]2C(=O)N[C@H](C(C)C)C(=O)N3CCC[C@H]3C(=O)N(C)CC(=O)N(C)[C@@H](C(C)C)C(=O)O[C@@H]2C)c(N)c1=O (I: T[dV]P[Sar][NMeV] / II: T[dV]P[Sar][NMeV]; ester I:1-I:C, II:1-II:C; linker I:N-II:N via Actinocin(9to1)) | 1.72 µM (active)
16 | Cc1cnc(Nc2ccc(CN3CCOCC3)cc2)nc1Nc1cccc(S(=O)(=O)NC(C)(C)C)c1 | 9.68 µM (active)

Row | SMILES | Potency
17 | CCC1=CC2CN(C1)Cc1c([nH]c3ccccc13)[C@@](C(=O)OC)(c1cc3c(cc1OC)N(C)[C@H]1[C@@](O)(C(=O)OC)[C@H](OC(C)=O)[C@]4(CC)C=CCN5CC[C@]31[C@@H]54)C2 (stereo partly specified) | 0.133 µM (active)
18 | CC(=O)OC12COC1CC(O)C1(C)C(=O)C(O)C3=C(C)C(OC(=O)C(O)C(NC(=O)OC(C)(C)C)c4ccccc4)CC(O)(C(OC(=O)c4ccccc4)C21)C3(C)C (stereo unspecified) | 0.0432 µM (active)
19 | C[C@]12CCC(=O)C=C1[C@@H]1C[C@@H]1[C@H]1[C@@H]3[C@@H]4C[C@@H]4[C@@]4(CCC(=O)O4)[C@@]3(C)CC[C@@H]12 | inactive
20 | CC(Oc1cc(-n2cnc3ccc(CN4CCN(C)CC4)cc32)sc1C(N)=O)c1ccccc1C(F)(F)F (stereo unspecified) | 3.06 µM (active)
21 | Nc1nc(=S)c2[nH]cnc2[nH]1 | 9.68 µM (active)
22 | O=C(Nc1cccnc1)N1CCC(Cc2cccc(Oc3ccc(C(F)(F)F)cn3)c2)CC1 | 9.68 µM (active)
23 | Cn1cnc2c(F)c(Nc3ccc(Br)cc3F)c(C(=O)NOCCO)cc21 | inactive
24 | Cn1cnc([N+](=O)[O-])c1Sc1ncnc2nc[nH]c12 | 27.3 µM (active)
25 | Cn1cnc2c(F)c(Nc3ccc(Br)cc3Cl)c(C(=O)NOCCO)cc21 | inactive
26 | CCc1nc(C(N)=O)c(Nc2ccc(N3CCC(N4CCN(C)CC4)CC3)c(OC)c2)nc1NC1CCOCC1 | 13.4 µM (active)
27 | NC(=O)Nc1cc(-c2cccc(F)c2)sc1C(=O)NC1CCCNC1 (stereo unspecified) | 1.22 µM (active)
28 | Nc1ccn([C@@H]2O[C@H](CO)[C@@H](O)C2(F)F)c(=O)n1 | inactive
29 | Cn1c(=O)c(-c2c(Cl)cccc2Cl)cc2cnc(Nc3cccc(C(=O)O)c3)nc21 | 2.43 µM (active)
30 | CC(C)[C@@H](CS(=O)(=O)C(C)C)N1C(=O)[C@@](C)(CC(=O)O)C[C@H](c2cccc(Cl)c2)[C@H]1c1ccc(Cl)cc1 | 2.73 µM (active)
31 | Cc1csc(NC(=O)c2sc3nc4c(c(C(F)(F)F)c3c2N)CCC4)n1 | 3.43 µM (active)
